Source: PubChem BioAssay (EPA / NIEHS)
Inconclusive results are not listed. The source holds several records for some structures; these can differ, active in one and inactive in another. Calls of active or inactive are those of the source. Rule for the calls: active = hit-call score of the fitted dose curve at least 0.9, where 1 is the maximum; inconclusive = response in the unintended direction; inactive = score below 0.9.

Read-out: HMG-CoA synthase (HMGCS2), HMGCS2 (gene 3158)
Assay: CLD_HMGCS2_48hr: CellzDirect (CLD) Gene Expression Assay for HMG-CoA synthase (HMGCS2) at 48 hours (AID 2283711)
Experimental: CLD_48hr is a cell-based, multiplexed-readout assay that uses hepatocyte, a human liver primary cell, with measurements taken at 48 hours after chemical dosing in a 96-well plate.CLD_HMGCS2_48hr is one of 16 assay component(s) measured or calculated from the CLD_48hr assay. It is designed to make measurements of mRNA induction, a form of inducible reporter, as detected with chemiluminescence signals by Quantitative Nuclease Protection Assay (qNPA) technology.Data from the assay component CLD_HMGCS2_48hr was analyzed at the endpoint, CLD_HMGCS2_48hr, in the positive analysis fitting direction relative to DMSO as the negative control and baseline of activity. Using a type of inducible reporter, gain-of-signal activity can be used to understand changes in the reporter gene as they relate to the gene HMGCS2. Furthermore, this assay endpoint can be referred to as a primary readout. To generalize the intended target to other relatable targets, this assay endpoint is annotated to the lyase intended target family, where subfamily is HMG-CoA synthase.
Human hepatocyte cultures were treated daily for two consecutive days with fresh dosing solutions containing appropriate concentrations of the 320 ToxCast chemicals (chemical identities were blinded to CellzDirect and other ToxCast collaborators), vehicle control (0.2% DMSO), and positive control inducers as summarized in Table 1. Due to the large number of treatment groups and chemicals examined, the ToxCast chemicals were divided into two groups (spanning two independent cultures of hepatocytes from separate donor preparations (Hu778: ToxCast plates 1 and 2; Hu776: ToxCast plates 3 and 4). Each preparation of human hepatocyte cultures was treated with respective vehicle control, medium only control, set of six positive controls/reference chemicals for the five hepatic receptor pathways, and a subset of eight of the ToxCast chemicals (indoxacarb, pyrithiobac-sodium, norflurazon, cyhalofop-butyl, methomyl, thiram, acetochlor, and propiconazole). These replicate data, coupled with internal replicates designed within the blinded ToxCast chemical library, provided additional data to evaluate interindividual differences between hepatocyte preparations and their potential impact on chemical profiles.Cell morphology and integrity were evaluated using phase-contrast microscopy as an indicator of hepatocyte cell health (Tyson & Green, 1987). Cultures for each treatment group (i.e., media, vehicle [0.2% DMSO], positive control inducers [multiple concentrations], and the ToxCast chemicals [multiple concentrations]) were observed and cell morphology was assessed relative to vehicle control cultures at each harvest time point (0, 6, 24, or 48 h). […] Images were evaluated at the conclusion of the study to assess changes in cell integrity and account for the effects of chemical exposure on uncharacteristic changes in concentration-dependent gene expression profiles. The results from these determinations of apparent cytotoxicity were annotated (yes/no) alongside the corresponding qNPA data for reference.At the conclusion of each treatment period, hepatocyte cultures (96-well) were washed with 1 volume of HBSS, lysed by addition of 25 ul ArrayPlate lysis buffer (HTG, Tucson, AZ), and 70 ul/well of Denaturation Oil, denatured by incubation at 95C for 10 min, and frozen at approximately -70C until analysis by nuclease protection assay (qNPA) (Roberts et al., 2007). For qNPA analysis, cell lysates were thawed at 50C for approximately 30 min, qNPA probes were added, and samples were incubated at 95C for 10 min to begin the detection process by denaturing the target RNA, dissociating the duplexes and secondary structure hybridization. At the conclusion of the hybridization period, S1 nuclease reagent was added to each sample to digest all nonprotected nucleotides at 50C for 60-90 min. […]

Compound | outcome | AC50
N#CC(CCc1ccc(Cl)cc1)(Cn1cncn1)c1ccccc1 (centres undefined) | inactive | 
CCCCOC(=O)c1ccccc1C(=O)OCCCC | inactive | 
CS/C(C)=N/OC(=O)N(C)SN(C)C(=O)O/N=C(\C)SC | inactive | 
O=C(O)COc1nc(Cl)c(Cl)cc1Cl | inactive | 
CCON=C(CC)C1=C(O)CC(c2c(C)cc(C)cc2C)CC1=O (centres undefined) | inactive | 
CCOP(=S)(OCC)SCn1c(=O)oc2cc(Cl)ccc21 | inactive | 
COc1nc(C)nc(NC(=O)NS(=O)(=O)c2ccccc2CCC(F)(F)F)n1 | inactive | 
C=CCC1=C(C)C(OC(=O)C2C(C=C(C)C)C2(C)C)CC1=O (centres undefined) | inactive | 
CC1COC(Cn2cncn2)(c2ccc(Oc3ccc(Cl)cc3)cc2Cl)O1 (centres undefined) | inactive | 
COC(=O)C(C)Oc1ccc(Oc2ccc(Cl)cc2Cl)cc1 (centres undefined) | inactive | 35.6 µM (active)
COP(N)(=O)SC (centres undefined) | inactive | 
CC(C)(C)c1ccc(CSc2cnn(C(C)(C)C)c(=O)c2Cl)cc1 | inactive | 
C#CCOS(=O)OC1CCCCC1Oc1ccc(C(C)(C)C)cc1 (centres undefined) | inactive | 
COC(=O)N(OC)c1ccccc1COc1ccn(-c2ccc(Cl)cc2)n1 | inactive | 
O=C(O)c1nc(Cl)ccc1Cl | inactive | 
Cc1cc(Cl)ccc1OCC(=O)O | inactive | 
COC(=O)c1ccccc1C(=O)OC | inactive | 
CC(Oc1ccc(Cl)cc1Cl)C(=O)O (centres undefined) | inactive | 
